FLuc counter – qHTS profiling assay for firefly luciferase inhibitor/activator using purifed enzyme and Km concentrations of substrates (counterscreen for miR-21 project). purified FLuc, Km substrates, luminescence inhibition. Potency, µM (highest dose often 57.5 µM), inactives show at the highest dose activity change, negative = inhibition, hits mostly inhibitors. 360,000 compounds, 6.9% hits. AID 588342, 2011;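 also: plate controls were vehicle for no effect and reference inhibitor for full effect; nearly all actives have a fitted effect of over 55% in size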
Target sequence (P08659 whole entry, looked up): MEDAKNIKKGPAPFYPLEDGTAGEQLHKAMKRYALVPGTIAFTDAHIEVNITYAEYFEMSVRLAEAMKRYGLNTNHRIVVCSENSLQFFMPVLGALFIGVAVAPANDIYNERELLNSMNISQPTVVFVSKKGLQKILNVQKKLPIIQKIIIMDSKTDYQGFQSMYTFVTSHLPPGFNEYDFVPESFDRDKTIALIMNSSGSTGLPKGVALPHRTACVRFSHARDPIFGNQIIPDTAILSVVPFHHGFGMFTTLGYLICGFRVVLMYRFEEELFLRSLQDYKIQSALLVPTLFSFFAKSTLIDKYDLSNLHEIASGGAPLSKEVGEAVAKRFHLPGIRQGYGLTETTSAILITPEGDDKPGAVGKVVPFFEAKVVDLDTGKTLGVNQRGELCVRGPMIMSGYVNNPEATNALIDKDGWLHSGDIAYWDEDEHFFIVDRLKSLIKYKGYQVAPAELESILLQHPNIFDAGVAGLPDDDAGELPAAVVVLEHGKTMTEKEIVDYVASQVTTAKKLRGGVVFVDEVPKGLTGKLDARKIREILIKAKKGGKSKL
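Purified P. pyralis luciferase, 10 nM final, with Km-level 10 uM D-luciferin and 10 uM ATP in 50 mM Tris acetate pH 7.5, 10 mM Mg acetate, 0.01% Tween-20, 0.05% BSA; 6-point qHTS titration about 60 µM downward; luminescence read.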
Rab9 prom act – qHTS Assay for Rab9 Promoter Activators; 320,000 compounds, 2.8% hits; Potency, µM (series often up to 9.22 µM), for the others: at the highest dose activation, negative = inhibition, actives largely listed as activators; Huh7 Rab9 promoter-luciferase reporter, luminescence, 24 h; AID 485297, 2010; also: % of control where 0% means no effect; nearly all actives have a fitted effect of over 60% in size
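Huh7 cells stably carrying Rab9 promoter–luciferase reporter, plated 1500 cells/well, compound added after 2 h and incubated 24 h at 37 °C; luciferase luminescence then read after 10 min with detection reagent.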
SMN2 splice up – qHTS Assay for Enhancers of SMN2 Splice Variant Expression; 210,000 compounds, 2.8% hits; Potency, µM (series often up to 46.1 µM), for the others: at the top dose activity change, positive = activation, most hits filed as activators; HEK293 SMN2-luciferase splicing reporter, luminescence, 30-36 h; also: % of control where 0% means no effect; nearly all actives have a fitted effect of over 55% in size
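qHTS luciferase splicing reporter: luminescence rises when SMN2 exon 7 is included in transfected HEK293 cells. Compound exposure lasted 30-36 h at 37C, with 4.5 mM final sodium butyrate as control, followed by a ONE-Glo read.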
ELG1 genotox – qHTS screen for small molecules that induce genotoxicity in human embryonic kidney (HEK293T) cells expressing luciferase-tagged ELG1. 330,000 compounds, 1.3% hits. HEK293T ELG1-luciferase reporter, luminescence, 16 h. Potency, µM (titrated, usually from 46 µM), without a hit: at the top dose activity change, positive = activation, usual class: activators; also: % of control where 0% means no effect; nearly all actives have a fitted effect of over 60% in size
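16 hr compound incubation (37 °C, 5% CO2) of HEK293T cells carrying luciferase-tagged ELG1; luciferase then measured by ONE-Glo luminescence after 30 min at RT.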
NPC1 promoter act – qHTS Assay for NPC1 Promoter Activators | Potency, µM (series often up to 9.22 µM), for the others: at the highest dose activation, most hits filed as activators | Huh7 NPC1 promoter luciferase reporter, 24 h | 320,000 compounds, 2.4% hits | AID 485313, 2010; also: % of control where 0% means no effect; nearly all actives have a fitted effect of over 60% in size
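Cells: Huh7 expressing luciferase under the NPC1 promoter, 1500/well. Seeded 2 h, compound added, incubated 24 h at 37 °C. Luciferase reagent, 10 min ambient, then luminescence.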
* hit, by the source's call; ? = inconclusive; nt = no result given; [ ] = dose if it differs, or a comment. Most compounds without a hit are left out; they make up all but 7.5% or so of the library. Calls follow the shape of the dose curve; as a rule, active = well fitted curve in the direction sought with a large enough effect; inconclusive = small, poorly fitted or top-dose-only effect, or another doubt; inactive = no such curve, though single readings can be large; an effect the other way counts as inactive or inconclusive. Potency is read from the fitted curve at half-maximal effect.

SMILES	FLuc counter	Rab9 prom act	SMN2 splice up	ELG1 genotox	NPC1 promoter act
NC(=O)Nc1nc2ccccc2[nH]1	nt	nt	13%	nt	nt
O=C(Nc1cccc(Br)c1)c1ccc(CSc2ccccc2)cc1	12µM*	14%	-8%	5%	17%
Cc1cc(NS(=O)(=O)c2ccc(NS(=O)(=O)c3ccc(Br)cc3)cc2)no1	0%	-3%	nt	1%	-3%
COc1ccc(/C=C/C(=O)Oc2cc(O)cc(O)c2)cc1	15µM*	-1%[1.84 µM]	nt	-1%	-3%
CCc1ccc(NC(=O)CSc2nnc(-c3nonc3NC(C)=O)n2-c2ccccc2)cc1	-12%	nt	nt	nt	nt
CCOc1ccccc1NC(=O)CSc1nnc(Cc2cccn2C)n1-c1ccc(F)cc1	5%	0%	-2%	-14%	1%
CCOc1ccc(C(C)=O)cc1CN1C(=O)C(=O)N(CC)C1=O	-1%	-5%	-3%	2%	-2%
Cc1cc(N)n(-c2ccccc2)n1	0%	3%	0%	1%	2%
O=c1[nH]c(C2CC2)nc2sc3c(c12)CCCC3	-14%	-10%	-3%	2%	-3%
O=C(N/N=C/c1cn(-c2ccccc2)nc1-c1cccs1)c1ccccc1F	21µM*	5%	14%	-8%	1%
Cc1ccc(/C=C/C(=O)NC2CCCCCCC2)o1	24µM*	?	?	?	28%
CC(NC(=O)c1ccc(NC(=O)c2nsc3ccccc23)cc1)c1ccccc1 (configuration not stated)	3µM*	nt	nt	nt	nt
Nc1ccc2nn(-c3ccc(F)cc3)nc2c1	4.3µM*	1.4µM*	nt	3.3µM*	0.89µM*
Cc1ccc(-n2nnc3c(SCC(=O)NCc4ccco4)ncnc32)cc1	13µM*	12%	-7%	1%	0%
CC(C)(C(O)c1ccc([N+](=O)[O-])cc1)[N+](=O)[O-] (configuration not stated)	nt	nt	-3%	nt	nt
CC(Oc1ccccc1)C(=O)Nc1nc2c(s1)C(=O)CC(C)(C)C2 (configuration not stated)	-8%	-2%	-20%	1%	1%
CCCOc1ccc(-c2nc3ccccc3c(=O)o2)cc1	0.67µM*	nt	16µM*	nt	nt
O=C(CCN1C(=O)/C(=C\c2ccccc2)SC1=S)N1CCCCC1	?	-21%	nt	-7%	-21%
OCC1CCCN(C(=S)Nc2ccc(Oc3ccccc3)cc2)C1 (configuration not stated)	13µM*	1.8µM*	nt	17%	?
O=C(NN=Cc1ccc(F)c(F)c1)c1ccc(NS(=O)(=O)c2cccs2)cc1	nt	nt	nt	4%	nt
Cc1nc(-c2ccccc2)sc1-c1ccnn1C	4.8µM*	2.2µM*	13µM*	?	?
O=C(O)CSc1cc(C(=O)c2cc(F)ccc2O)cn2c(=O)c3c(-c4ccccc4)csc3nc12	27µM*	-3%	nt	-6%	0%
Cc1ccc(NC(=O)C2=C(O)CCn3c2nc2ccccc23)cc1	12µM*	8%	-16%	1%	17%
COc1ccc(-c2nc(-c3ccc(Br)cc3)no2)c(OC)c1	1.2µM*	nt	7.1µM*	nt	nt
COc1ccc(C(=O)/C(=C\c2ccco2)N2C=CC=CC2=C(C#N)C#N)cc1	-15%	-41%	-67%	-8%	-29%
SMILES	FLuc counter	Rab9 prom act	SMN2 splice up	ELG1 genotox	NPC1 promoter act
O=C(CSc1nnc(-c2ccc(O)cc2)o1)Nc1cccc(O)c1	?	-1%	nt	?	13%
Cc1ccc(C#N)c(SCc2nnc(-c3ccc(Cl)cc3)o2)n1	0.43µM*	1%	-82%	?	-2%
COc1ccc(C=O)cc1CN1CCCN(Cc2ccccc2F)S1(=O)=O	0%	-1%	nt	-1%	-6%
O=C(O)c1cccc(-n2cc(-c3cccc(C(F)(F)F)c3)cn2)c1	1.2µM*	0.35µM*	nt	?	0.32µM*
COc1ccc(/C(C)=N/Nc2ccc(C(=O)O)cc2)c(OC)c1	7.6µM*	1.8µM*	16µM*	?	?
CC(C)Sc1nc(N)c2c3c(sc2n1)CN(C)CC3	24µM*	?	11µM*	?	?
COc1ccc2oc(=O)c(C(=O)Nc3cccc(C(=O)O)c3)cc2c1	-101%	nt	0.79µM*	nt	nt
Cc1noc(C)c1-c1ccc2ncnc(N(C)Cc3ccco3)c2c1	nt	nt	3.5µM*	nt	nt
CCCCc1ccc(-c2csc(/C(C#N)=C\c3ccco3)n2)cc1	-23%	-1%	-25%	1%	-1%
Cc1ccc(/C=N/Nc2nc(C)cc(C)n2)cc1	?	-2%	nt	4%	1%
O=C(CSc1nnc(NC(=O)c2ccccc2)s1)NCC1CCCO1 (configuration not stated)	4.3µM*	2.8µM*	nt	?	3.5µM*
c1ccc2c(CCNc3ncnc4nc[nH]c34)cccc2c1	?	-3%	-62%	-12%	-1%
CS(=O)(=O)n1nc(-c2ccc(Cl)cc2)nc1SCc1ccccc1	nt	?	22%	15µM*	?
Cc1[nH]c2ccccc2c1-c1cc(-c2cc(-c3c(C)[nH]c4ccccc34)nc(N)n2)nc(N)n1	nt	nt	-3%[9.22 µM]	nt	nt
Cc1cc(C(=O)CSc2nnnn2C)c(C)n1CCc1ccc(F)cc1	8%	4%	-5%	8%	-11%
COc1ccc(/C=C/C(=O)OCC(=O)NC2CCCC2)cc1	-4%	?	nt	1%	1%
Cc1ccc(NC(=O)CN(C)S(=O)(=O)c2cccc3cccnc23)cc1	-13%	1%	-6%	0%	1%
O=C(Nc1ccc(NC(=O)c2cccs2)cc1)c1cccc(Br)c1	-1%	nt	-2%	nt	nt
Cc1ccc(N(C(=O)CNC(=O)c2ccco2)C(C(=O)NC2CCCC2)c2cccnc2)c(C)c1 (configuration not stated)	2%	3%	nt	-2%	2%
CCOCCCNC(=O)c1cccc(OC2CCN(S(C)(=O)=O)CC2)c1	11µM*	2.8µM*	nt	?	3.5µM*
COc1cc(C(=O)Nc2ccc3c(c2)OCCO3)ccc1OC(C)C	7.6µM*	3.2µM*	11µM*	?	?
O=C(CC(=O)NCc1ccccc1)NCc1ccccc1	5%	-5%	nt	1%	-1%
c1ccc(COc2ccc(CN3CCN(c4ccccn4)CC3)cc2)cc1	6.7µM*	2.2µM*	19%	21µM*	?
CCC(=O)NC1=C(Cl)C(=O)C(NC(=O)CC)=C(Cl)C1=O	5.4µM*	-4%	nt	1%	3%
O=C1C2C3C=CC(C3)C2C(=O)N1/N=C/c1ccc(-c2ccccc2[N+](=O)[O-])o1 (configuration not stated)	19µM*	24%	?	3%	17%

High-throughput results as filed in PubChem.
